TDP1 cell noCPT = qHTS for Inhibitors of human tyrosyl-DNA phosphodiesterase 1 (TDP1): qHTS in cells in absence of CPT | DT40 Tdp1-/- hTDP1 cells, no CPT, ATP luminescence, 48 h | Potency, µM (titrated, usually from 46.2 µM), for the others: at the highest dose activity change, negative = growth inhibition, actives largely listed as inhibitors | 420,000 compounds, 15% hits | AID 686978, 2013; also: potency is read from the fitted curve at half-maximal effect; % is scaled to controls: 0 for no effect and ±100 for the full control effect; nearly all actives have a fitted effect of over 55% in size
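Compound effects on proliferation are scored in DT40 Tdp1-/-;hTDP1 cells in the absence of CPT. ATP levels (CellTiter-Glo luminescence) are recorded after a ≥48 hr, 37 °C incubation.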
TGFb SMAD3 inh = TGF-b pathway inhibition; HepG2 CAGA-GFP TGF-b/SMAD3 reporter, GFP fluorescence, 18 h; TGF-beta stimulated, 500 pg/mL final; Potency, µM (series often up to 46.1 µM), for the others: at the top dose activity, negative = inhibition, usual class: inhibitors; 410,000 compounds, 1.2% hits; AID 588855; also: potency is read from the fitted curve at half-maximal effect; % is scaled to controls: 0 for no effect and ±100 for the full control effect; nearly all actives have a fitted effect of over 65% in size
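Inhibition was scored as loss of TGF-beta-induced (500 pg/mL final, 18 hours, 37 degrees C) GFP in HEPG2 cells carrying a CAGA-GFP reporter, in DMEM with 1% FBS. Well GFP was summed per cell; Activity was normalised to unstimulated and stimulated DMSO wells, then concentration-response fitting.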
IL1B secr inh = blocks inflammasome-driven IL-1 beta release; THP-1 LPS/ATP IL-1B secretion, AlphaLISA, 16 h; hits give low values; activity change, % at 57.5 µM; 360,000 compounds, 4.7% hits; AID 743279; in the data active = activity change below about -50%; inconclusive = mostly about -30% to -49%; also: % is scaled to controls: 0 for no effect and ±100 for the full control effect
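THP-1 cells pretreated 1 hr with compounds (up to 57.5 uM final), then stimulated with LPS (250 ng/mL final) plus ATP (1.25 mM final); secreted IL-1B measured by AlphaLISA after 16 hr, decreased signal indicating inhibition.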
HepG2 viability = kills HepG2 cells in TGF-b inhibitor counter-screen | HepG2 CAGA-GFP viability, ATP luminescence, 18 h | Potency, µM (series often up to 46.1 µM), for inactives: at the highest dose activity change, negative = cytotoxicity, most hits filed as cytotoxic | AID 588856 | 410,000 compounds, 0.76% hits; also: potency is read from the fitted curve at half-maximal effect
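CellTiter-Glo luminescence gave cytotoxicity after 18 hours at 37 degrees C. The cells were HepG2 CAGA-GFP in 1% FBS DMEM, stimulated with 500 pg/mL TGF-beta after compound addition. %Activity was normalised to no-cell wells (complete cell-killing) and DMSO (no toxicity), and curves were fitted and classified.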
TDP1 cell CPT = growth inhibition of DT40 Tdp1-/-;hTDP1 cells with camptothecin (screen for TDP1 inhibitors). chicken DT40 Tdp1-/-;hTDP1 cells + 20 nM CPT, ATP luminescence, 48 h. Potency, µM (doses to about 46.2 µM), for the others: at the highest dose activity change, negative = growth inhibition, actives largely listed as inhibitors. 420,000 compounds, 12% hits; also: potency is read from the fitted curve at half-maximal effect; % is scaled to controls: 0 for no effect and ±100 for the full control effect; nearly all actives have a fitted effect of over 55% in size
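Cell growth measured by CellTiter-Glo luminescence after a minimum 48 h, 37 C compound exposure with 20 nM CPT in Tdp1-knockout DT40 cells stably expressing hTDP1, seeded 400/well; qHTS titration format.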
TDP1 inh = inhibitors of human tyrosyl-DNA phosphodiesterase TDP1. Q9NUW8. recombinant TDP1, AlphaScreen DNA substrate cleavage. Potency, µM (highest dose often 130 µM), for the others: top-dose activity change, negative = inhibition, usual class: inhibitors. 350,000 compounds, 0.28% hits. AID 485290; also: potency is read from the fitted curve at half-maximal effect; % is scaled to controls: 0 for no effect and ±100 for the full control effect; nearly all actives have a fitted effect of over 40% in size
Target sequence (Q9NUW8 whole entry, looked up): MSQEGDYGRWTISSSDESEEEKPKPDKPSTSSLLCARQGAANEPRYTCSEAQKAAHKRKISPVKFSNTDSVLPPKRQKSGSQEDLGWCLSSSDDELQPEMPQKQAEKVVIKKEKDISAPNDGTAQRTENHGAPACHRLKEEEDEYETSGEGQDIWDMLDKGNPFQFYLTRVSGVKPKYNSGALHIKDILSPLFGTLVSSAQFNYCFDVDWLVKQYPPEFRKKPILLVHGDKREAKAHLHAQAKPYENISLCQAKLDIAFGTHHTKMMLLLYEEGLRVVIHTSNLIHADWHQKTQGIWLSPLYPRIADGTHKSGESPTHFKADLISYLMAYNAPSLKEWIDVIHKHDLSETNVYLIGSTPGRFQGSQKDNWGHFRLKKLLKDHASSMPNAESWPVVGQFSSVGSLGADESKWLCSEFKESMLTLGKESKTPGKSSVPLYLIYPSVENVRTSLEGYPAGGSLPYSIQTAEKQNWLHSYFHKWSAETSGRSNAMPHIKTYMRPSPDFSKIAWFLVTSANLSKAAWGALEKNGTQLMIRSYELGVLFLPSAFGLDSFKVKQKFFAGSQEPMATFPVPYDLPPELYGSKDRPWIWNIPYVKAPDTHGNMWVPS
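Compounds were preincubated with Tdp1 (1 nM final) for 15 min at room temperature before substrate (15 nM final) started a 5 min reaction; beads (10 ug/ml final) were then added for 10 min before AlphaScreen detection.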
* marks the source's active call; other numbers are inactive results; u = inconclusive; x = no result given; [ ] = another dose, or the depositor's remark. Shown are actives, neighbours in structure and some others; about 18% of the full set was active somewhere. Unless noted, calls follow the shape of the dose curve; as a rule, active = well fitted curve in the direction sought with a large enough effect; inconclusive = small, poorly fitted or top-dose-only effect, or another doubt; inactive = no such curve, though single readings can be large; an effect the other way counts as inactive or inconclusive.

SMILES	TDP1 cell noCPT	TGFb SMAD3 inh	IL1B secr inh	HepG2 viability	TDP1 cell CPT	TDP1 inh
COC(=O)c1cc(Br)c(=O)n(Cc2cccnc2)c1	-5%	8%	-3	3%	-2%	4%
O=C(O)C1C2CCC(O2)C1C(=O)Nc1cccc(Cl)c1 (configuration not stated)	7%	2%	42	0%	5%	x
COc1ccc(/C=N/NC(=O)c2ccc(N(C)S(=O)(=O)c3ccccc3)cc2)cc1	23µM*	0%	-22	0%	u	7%
COc1cc(OC)cc(C(=O)Nc2ccccc2C(=O)NCc2cccnc2)c1	u	14%	-15	-5%	14%	8%[0.0935 µM]
O=C(C1=C[C@H](C2CCCCC2)C[C@H](OCc2ccc(CO)cc2)O1)N1CCN(Cc2ccc3c(c2)OCO3)CC1	u	u	-70*	-11%	u	6%
Cc1cc(OCC(=O)N(Cc2ccco2)C2CCS(=O)(=O)C2)cc(C)c1Cl (configuration not stated)	u	-10%	-11	-19%	-27%	6%
C=C[C@H]1[C@H](OC2OC(CO)C(O)C(O)C2O)OC=C(C(=O)OC)[C@H]1C[C@H]1CC(=O)C[C@H](CC(=O)CCc2ccc(O)cc2)O1 (some centres not stated)	-7%	21%	1	0%	9%	x
COc1ccc(OC)c(CNC(=O)CCCn2c(=O)c3cccn3c3cccnc32)c1	-22%	x	x	-9%	3%	-8%
Cc1cccc(NC(=O)c2cn(-c3ccccc3)nc2-c2ccccc2)c1C	21µM*	u	x	3%	u	6%
CCN1C(=O)[C@@H]2[C@@H](c3ccc(-c4cccc(Cl)c4)c(OC)c3)N3CCCC[C@@]3(C(=O)OC)[C@@H]2C1=O	16µM*	-4%	-13	-19%	u	-2%
O=C1CCN(Cc2ccc(Br)cc2)CCN1[C@H](CO)Cc1ccccc1	u	u	-2	-25%	20µM*	x
O=C(NCc1ccccc1)c1nc[nH]c1C(=O)N1CCN(c2ccccc2)CC1	-10%	-7%	16	-3%	-6%	3%
COc1ccc(-c2nnc(SCCC(=O)O)n2-c2ccccc2)cc1OC	12%	-3%	12	3%	-1%	4%
CCC1CN(S(=O)(=O)c2ccc3c(c2)NC(=O)CC(=O)N3)c2cc(Cl)ccc2O1 (configuration not stated)	21µM*	u	55	-30%	16µM*	5%
Cc1cccc(Nc2sc(C(=O)c3cc4cc(Cl)ccc4o3)c(N)c2C#N)c1	3%	8%	18	-5%	-3%	3%
O=C1c2ccccc2C(c2nnnn2-c2ccc3c(c2)OCCO3)N1Cc1cccc(F)c1 (configuration not stated)	16µM*	x	52	x	u	x
Cc1ccc(-c2ccc(/C=N\NC(=O)c3cc4c(ccc5ccccc54)o3)o2)cc1[N+](=O)[O-]	9.2µM*	0%	25	17%	10µM*	7%
COc1ccc(CN(C)C(=O)C23CC4CC(CC(Cl)(C4)C2)C3)c(OC)c1OC	21µM*	-17%	u	-13%	23µM*	3%
Cc1onc(-c2ccccc2)c1C(=O)N1CCCc2ccccc21	16µM*	-6%	42	4%	u	2%
CCOc1ccc(N2CC(c3nc4ccccc4n3CCCOc3ccc(OC)cc3)CC2=O)cc1 (configuration not stated)	8.2µM*	-28%	x	-4%	u	4%
CN(C)c1ccc(N=NS(=O)(=O)O)cc1	24µM*	x	x	x	22µM*	14%
COc1cc(NCCCCC(C)N)c2nccc(C)c2c1 (configuration not stated)	3.7µM*	u	-12	-54%	5.8µM*	x
CCOC(=O)C1=C(C)N(Cc2ccccc2)C(=O)NC1c1ccc(OC)cc1 (configuration not stated)	-20%	2%	-16	4%	-17%	4%
CC1(C(=O)Nc2ccc(Cl)cc2)Cc2c(-c3ccc(C(N)=O)cc3)ccnc2O1 (configuration not stated)	u	2%	u	-6%	u	x
Cc1onc(-c2c(Cl)cccc2Cl)c1C(=O)N1CCCc2ccccc21	21µM*	u	7	-35%	21µM*	-8%
SMILES	TDP1 cell noCPT	TGFb SMAD3 inh	IL1B secr inh	HepG2 viability	TDP1 cell CPT	TDP1 inh
Cc1ccccc1-c1ncc(CN2CCC(CO)(CCCc3ccccc3)CC2)cn1	u	u	-19	-31%	u	x
CCCCc1nnc2c(N(C)S(=O)(=O)c3ccc(C)cc3)nc3ccccc3n12	u	5%	22	7%	-27%	5%
CCCCCOc1ccc(NC(=O)c2cc(SC)ccc2Cl)cc1	13µM*	14%	15	8%	23µM*	0%
COc1ccc(S(=O)(=O)N(C)c2ccc(C(=O)N3CCOCC3)cc2)cc1	u	7%	-13	1%	-21%	7%
CN(Cc1ccccc1N1CCCC1)C(=O)c1cc2ccccc2o1	u	10%	2	0%	u	10%
O=C(CC1C(=O)NCCN1Cc1ccc(-c2ccccc2)cc1)NCCOc1cccnc1 (configuration not stated)	16µM*	-14%	-3	-18%	u	6%
CCOC(=O)C1=CCN(S(=O)(=O)c2ccccc2F)C1c1cccc(Br)c1 (configuration not stated)	u	u	16	-23%	u	x
Cc1cc(Cl)c(S(=O)(=O)NC2CCCC2)cc1OCC(=O)NC1CCCCC1	23µM*	0%	-23	-24%	26µM*	-11%
Cc1cccc(Nc2c3c(nc4ccccc24)CCC3)c1	18µM*	u	x	-32%	15µM*	5%
CCS(=O)(=O)N1CCN(Cc2c[nH]c3ccccc23)CC1	-29%	0%	30	-26%	u	u
O=C(NCc1ccco1)C1CCN(C(=O)N2CCOc3ccccc32)CC1	-14%	-1%	x	-20%	-1%	1%
Cc1ccc(S(=O)(=O)NCCSc2nnnn2-c2ccc(Cl)c(C(=O)O)c2)cc1	-4%	1%	x	-19%	-17%	6%
C[C@H]1CNC(=O)c2c(C(=O)NC3CCN(C(=O)OC(C)(C)C)CC3)ncn21	3%	8%	-17	-7%	-10%	x

Screens deposited in PubChem by National Center for Advancing Translational Sciences (NCATS).
